# Values joined by “and” are separate entries in the source; they are usually repeats but may differ in a detail not shown here. Equal entries are not always repeated. Records with an inconclusive call do not appear. Where a structure was tested more than once in an assay, its records may differ in their call. Active and inactive are the calls of the source. How the source made its calls: active means hit-call score of the fitted dose curve at least 0.9, where 1 is the maximum; inconclusive means response in the unintended direction; inactive means score below 0.9.
# System: frog Estrogen Receptor (ER2), gene 100174814
# Assay: ATG_frER2_XSP2: Attagene TRANS-FACTORIAL Multi-Species (XSP2) HepG2 Assay for frog Estrogen Receptor (ER2) (AID 2283828)
# Method: ATG_XSP2_multi-species_TRANS is a cell-based, multiplexed assay created by modifying the existing Attagene TRANS-FACTORIAL system to include a panel of nuclear receptors from some or all the following species: human (Homo sapiens), mouse (Mus musculus), frog (Xenopus laevis), zebrafish (Danio rerio), chicken (Gallus gallus), and turtle (Chrysemys picta). The ECOTOX-FACTORIAL format uses HepG2, a human liver cell line, with measurements taken at 24 hours after chemical dosing in a 24-well plate. Xsp2 included 3 nM 6-alpha-fluorotestosterone and 1.5 nM norgestrel to stimulate the androgen receptor.ATG_frER2_XSP2 is one of 29 assay components measured or calculated from the ATG_XSP2_multi-species_TRANS assay. It is designed to make measurements of mRNA induction, a form of inducible reporter, as detected with fluorescence intensity signals by Reverse transcription polymerase chain reaction (RT-PCR) and Capillary electrophoresis technology.The assay endpoint ATG_frER2_XSP2 was analyzed in the positive analysis fitting direction relative to DMSO as the negative control and baseline of activity. Using a type of inducible reporter, measures of mRNA for gain-of-signal activity can be used to understand the reporter gene at the transcription factor-level as they relate to the gene ER. Furthermore, this assay endpoint can be referred to as a primary readout, because this assay has produced multiple assay endpoints where this one serves a reporter gene function. To generalize the intended target to other relatable targets, this assay endpoint is annotated to the nuclear receptor intended target family, where the subfamily is steroidal.
# Human liver HepG2 cells are transiently transfected with multiple reporter transcription units (MRTUs) in 6-well plates using FuGene 6 reagent (Roche; 3 ml FuGene/1 mg DNA). The MRTU constructs are regulated by a cis-regulating element (promoter). […] A major difference between the CIS and TRANS system is that in CIS activities of endogenous TFs are measured, whereas the TRANS assay evaluates changes in activities of exogenous, chimeric NR-Gal4 proteins. […] At the end of 24 hour incubation, total RNA was isolated using TriZol reagent (Invitrogen). The isolated RNA is then reverse-transcribed using oligo(dT) primer and Mo-MLV reverse transcriptase (Invitrogen) with DNAse I (Ambion) treatment for 30 min. The one-tenth of the produced cDNA was amplified by PCR using Taq DNA polymerase (Invitrogen) and two reporter sequence-specific primers. The PCR products were fluorescently labeled by primer extension with 6-arboxyfluorescein (6-FAM) 5'-labeled reporter sequence-specific primer (2 min at 95 C, 20 s at 68 C and 10 min at 72 C) and these products were digested with 5U of HpaI (New England Biolabs) for 2h at 37 C. The fragments were purified using Qiaquick PCR columns (Qiagen), analyzed on an ABI 3130xL genetic analyzer (Applied Biosystems) with peak positions identified by using a set of X-rhodamine (ROX)-labeled MapMarker1000 molecular weight standards (BioVentures). The raw capillary electrophoresis data was processed using Attagraph software (Attagene).
Compound,AC50,outcome
CCC(=O)O[C@H]1CC[C@H]2[C@@H]3CCC4=CC(=O)CC[C@]4(C)[C@H]3CC[C@]12C,29.8 nM (active),–
C[C@]12CCC(=O)C=C1CC[C@@H]1[C@@H]2CC[C@]2(C)C(=O)CC[C@@H]12,552 nM (active),inactive
CC(C)(c1ccccc1)c1ccc(O)cc1,1560 nM (active),–
CC(C)(O)C(=O)Nc1ccc([N+](=O)[O-])c(C(F)(F)F)c1,–,inactive
ClC(Cl)=C(c1ccc(Cl)cc1)c1ccc(Cl)cc1,10000 nM (active),–
c1cc2ccc3cccc4ccc(c1)c2c34,5720 nM (active),inactive
C[C@]12CCC(=O)C=C1CC[C@@H]1[C@@H]2CC[C@@]2(C)[C@H]1CC[C@]2(C)O,11.6 nM (active),–
CC(c1ccc(O)cc1)(c1ccc(O)cc1)c1ccc(O)cc1,–,inactive
Oc1ccc(C(c2ccc(O)cc2)(C(F)(F)F)C(F)(F)F)cc1,151 nM (active) and 386 nM (active),–
CCOC(=O)C(O)(c1ccc(Cl)cc1)c1ccc(Cl)cc1,9.66 µM (active) and 8.68 µM (active),–
Clc1ccc(C(c2ccccc2Cl)C(Cl)(Cl)Cl)cc1 (centres undefined),824 nM (active),–
Cc1cc(-c2ccc(N)c(C)c2)ccc1N,22.1 µM (active) and 10.6 µM (active),–
